An excerpt weighted towards active compounds, which were near 1.5% of everything screened.
PvdQ acylase: blocks Pseudomonas aeruginosa PvdQ acylase activity; purified PvdQ acylase, fluorescence plate reader; inhibition, % at 10 µM; 340,000 compounds, 0.063% hits; AID 488965; in the data active = inhibition above about 30%, passing the limit was not always enough; inconclusive = no clear call, values can overlap the other calls;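 also: 0% = vehicle neutral wells and 100% = reference inhibitor wells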
RAD52 inh: RAD52 (human) annealing inhibition | P43351 | recombinant RAD52 DNA annealing, FRET fluorescence | inhibition, % at 18.7 µM | 360,000 compounds, 0.46% hits | AID 651710;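 active = every replicate showing at least 50% inhibition; inconclusive = mean inhibition at least 50% but not in every replicate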
Target sequence (P43351 whole entry, looked up): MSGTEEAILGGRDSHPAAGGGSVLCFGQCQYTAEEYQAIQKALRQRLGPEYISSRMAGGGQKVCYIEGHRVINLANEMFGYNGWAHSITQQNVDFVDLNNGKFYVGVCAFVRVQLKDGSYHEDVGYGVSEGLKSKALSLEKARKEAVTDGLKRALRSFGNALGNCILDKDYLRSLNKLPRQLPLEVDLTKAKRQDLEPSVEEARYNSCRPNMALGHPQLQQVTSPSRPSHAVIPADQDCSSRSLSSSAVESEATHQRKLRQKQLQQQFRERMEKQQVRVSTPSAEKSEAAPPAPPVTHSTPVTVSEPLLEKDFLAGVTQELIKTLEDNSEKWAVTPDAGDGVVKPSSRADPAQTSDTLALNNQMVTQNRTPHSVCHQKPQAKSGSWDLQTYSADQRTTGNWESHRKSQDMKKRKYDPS
N-glyco inh: blocks N-linked glycosylation in D54 reporter cells; D54 ERlucT glycosylation luciferase reporter, 24 h; percent of 100 nM tunicamycin response; 360,000 compounds, 0.23% hits; reporter increase, % at 12.5 µM;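 active = mean luciferase reporter signal, scaled so untreated is 0 and the glycosylation-blocking control 100, at or above a set limit in every replicate; inconclusive = mean reaches the limit but not every replicate does; inactive = mean below the limit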;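 also: luciferase carries N-glycosylation sites so blocking glycosylation raises the light; 0% = median of neutral control wells and 100% = median of 100 nM tunicamycin wells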
RAD54 inh: RAD54 (human) branch migration inhibition; Q92698; RAD54 Holliday junction branch migration, FAM/BHQ fluorescence; inhibition, % at 10.4 µM; 360,000 compounds, 0.14% hits;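 active = mean normalized replicate activity at least 40 and at least half of replicates scoring 40 or more; inconclusive = only one of the two criteria met; inactive = mean below 40 and under half of replicates reaching 40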;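 also: 0% = median of neutral control wells and 100% = median of positive control wells; inhibitors cause a drop in the FAM fluorescence signal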
dFosB act: activators of mouse delta FosB homodimer. activation, % at 25 µM. purified delta FosB, TAMRA-CDK5 oligo fluorescence polarization; percent of positive-control signal above neutral wells. 340,000 compounds, 0.99% hits;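 active = mean activation above about 17%, with every replicate also reaching it, limit read from the data, passing the limit was not always enough; inconclusive = only one of the two conditions met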
CFTR F508del cor: CFTR F508del correction in bronchial cells. 350,000 compounds, 0.36% hits. CFBE cells, YFP halide quenching; stimulated with forskolin plus potentiator P3; % fluorescence drop versus neutral controls. activity (quench increase), % at 7.58 µM;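 active = mean added fluorescence quench of at least 8% versus neutral control, with both replicates also reaching 8%; inconclusive = only one of the mean or replicate conditions met; inactive = mean below 8% and not both replicates reaching 8%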;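 also: cells transiently co-express mutant CFTR-F508del with the halide-sensitive YFP; corrector assay measuring rescue of mutant channel to the surface after 24 h compound exposure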
Rad54 DNA ctr: counter-screen for Rad54 inhibitors: DNA binding compounds. shares compounds with RAD54 inh. Acridine orange-DNA displacement, fluorescence polarization, 20 min. AC50, µM (titrated, usually from 35 µM), without a hit: at the highest dose activity change, negative = DNA binding. 460 compounds, 8% hits. AID 651673;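 active = signal drop giving an AC50 within twice the top valid tested concentration of each sample, actives reach about 35 µM in these data; inactive = activity opposite to expected, plus the rest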;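 also: polarization loss reports compound binding to salmon sperm DNA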
Active calls of the source: *; ? = inconclusive; . = no result given.

SMILES	PvdQ acylase	RAD52 inh	N-glyco inh	RAD54 inh	dFosB act	CFTR F508del cor	Rad54 DNA ctr
O=C(CSc1nc(C2CC2)nc2ccccc12)Nc1ccccc1N1CCOCC1	-11	-4	-4	.	-9	1	.
CO[C@@H]1CN(C)C(=O)c2ccc(NC(=O)c3ccccc3)cc2OC[C@@H](C)N(C(=O)C2CC2)C[C@@H]1C	.	.	.	-1	.	3	.
Cc1cc(N2CCN(C)CC2)nc2ccc(NC(=S)NCCN3CCc4ccccc4C3)cc12	-11	81*	-8	89*	35*	2	5%
CN(C)CCCN(C(=O)c1ccc2c(c1)OCCO2)c1nc2cc3c(cc2s1)OCO3	1	22	-8	20	6	-4	.
Cc1noc(C)c1NC(=O)Nc1ccc2c(c1)C(=O)N([C@@H](C)CO)C[C@H](C)[C@H](CN(C)Cc1ccncc1)OCCCC[C@@H](C)O2	.	-11	.	5	.	-2	.
C=CCOC(=O)[C@@H]1[C@H]2C(=O)O[C@H](c3ccccc3)[C@H](c3ccccc3)N2[C@H](c2ccc(OCCOC(=O)[C@@H]3C[C@@H]4C(=O)NCC(=O)N4[C@@H]3c3ccc(O)cc3)cc2)[C@@]12C(=O)Nc1ccc(I)cc12	.	-11	.	-15	.	1	.
C[C@@H]1CCCCO[C@@H](CN(C)S(C)(=O)=O)[C@@H](C)CN([C@@H](C)CO)C(=O)c2cc(NS(C)(=O)=O)ccc2O1	.	.	.	6	.	0	.
C[C@@H]1CN([C@H](C)CO)C(=O)Cc2cc(NC(=O)Nc3ccc(F)cc3)ccc2O[C@@H]1CN(C)Cc1ccc(Cl)c(Cl)c1	.	0	.	-2	.	5	.
O=c1c2ccccc2sc2ccc(NCCCN3CCOCC3)cc12	-12	-7	4	51*	-7	0	-29%
CN(C)C(=O)[C@H]1[C@H](CO)[C@H]2Cn3c(ccc(-c4ccncc4)c3=O)[C@@H]1N2CC1CC1	.	-6	.	0	.	.	.
CCOC(=O)c1c(C)n(C)c2ccc(OCC(O)CN3CCC(C)CC3)cc12 (stereo unspecified)	-8	26	2	?	2	0	-8%
COc1cccc(C2=NOC(C(=O)NC(C)(C)C)C2)c1 (stereo unspecified)	-7	.	1	.	3	.	.
CC=Cc1ccc2n(c1=O)C[C@@H]1[C@@H](CO)[C@H](C(=O)NC3CCCC3)N(C(=O)C3CCC3)[C@H]21 (mixture of isomers)	.	-1	.	.	.	1	.
CCN(CC)CCn1c2ccc(F)cc2c2nc(C)sc21	8	.	5	?	4	.	-5%
CO[C@H]1CN(C)C(=O)c2ccc(NC(=O)C3CCOCC3)cc2OC[C@@H](C)N(C(=O)c2ccccc2)C[C@@H]1C	.	.	.	.	.	-2	.
CCOC(=O)c1cnc2c(C)cccc2c1NCCCN1CCOCC1	-12	17	16	95*	6	5	-19%
CC(=O)N1[C@@H](CO)[C@@H](c2ccccc2)C12CN(C(=O)c1ccccc1)C2	.	3	.	.	.	2	.
Cc1ccc(S(=O)(=O)Nc2ccc3c(c2)C(=O)N([C@@H](C)CO)C[C@@H](C)[C@H](CN(C)Cc2ccc(C(F)(F)F)cc2)OCCCC[C@@H](C)O3)cc1	.	-35	.	3	.	4	.
COc1ccccc1NC(=O)Cn1nnc2sc3c(c2c1=O)CC(C)(C)OC3	.	-23	1	?	.	0	-17%
COc1cccc(-c2ccc3c(c2)O[C@H](CN(C)C(=O)C2CC2)[C@H](C)CN([C@@H](C)CO)S3(=O)=O)c1	.	7	.	-10	.	-1	.
Cc1nc2ccccc2c2oc(C(=O)N3CCC(N4CCCCC4)CC3)cc12	1	.	-2	67*	-13	.	-5%
c1cc2c3c(cccc3c1)C(N1CCCCC1)=N2	-17	.	16	65*	15	.	-20%
C[C@@H]1CN([C@H](C)CO)S(=O)(=O)c2ccc(C#CC3CC3)cc2O[C@H]1CN(C)C(=O)c1cccnc1	.	14	.	3	.	-2	.
COc1cccc(C#Cc2ccc([C@H]3[C@H]4CN(C(C)=O)CC(=O)N4[C@H]3CO)cc2)c1	.	-8	.	.	.	1	.
COc1ccccc1NC(=O)CNC(=O)c1ccccc1	-16	.	1	52*	2	.	-14%
SMILES	PvdQ acylase	RAD52 inh	N-glyco inh	RAD54 inh	dFosB act	CFTR F508del cor	Rad54 DNA ctr
COc1ccc2[nH]c3c(=O)n(/N=C/c4ccc(OC)c(CN5CCCC5)c4)c(C)nc3c2c1	9	28	-1	20	-5	1	.
O=C(Nc1ccc(NC(=O)c2cccs2)c(Cl)c1)c1ccco1	-1	-15	-7	.	-11	1	.
CCOC(=O)c1c(CN2CCCCC2)n(C)c2cc(Br)c(OC)cc12	-14	.	0	?	12	.	-17%
COc1cc2nc(N3CCNCC3)nc(N)c2cc1OC	7	.	-22	64*	-74	.	-9%
Cc1cc2ccc3ccccc3c2cc1CN(C)C	-6	42	1	52*	-18	-2	-14%
CCOC(=O)c1c(C)n(-c2ccc(OC)cc2)c2ccc(O)c(CN(C)C)c12	-7	44	7	?	-7	-1	11%
CCOC(=O)c1c(NC(C)=O)sc2c(O)c(CN3CCN(CC)CC3)ccc12	-5	.	-1	62*	-4	.	24%
C=CCN1C(=O)C(C)(C)Nc2ccccc21	-6	.	-1	?	0	.	-7%
CN1CCCC1CCNc1ccc2sc3ccccc3c(=O)c2c1 (stereo unspecified)	9	-2	-4	56*	14	-1	-16%
Cc1cc(C)n(-c2nc(NCCN(C)C)c3c4c(sc3n2)COC(C)(C)C4)n1	.	29	0	?	.	-6	11%
COc1ccc(C(=O)Sc2ccc(C)cc2)cc1OC	-7	.	-1	11	-6	.	.
Oc1ccccc1-c1nc(NCCN2CCOCC2)c2ccccc2n1	6	.	4	?	0	.	10%
COc1ccc(NC(=O)N2CCCCN3[C@H](C2)[C@@H](c2ccc(C4=CCCC4)cc2)[C@@H]3CO)cc1	.	-18	.	-8	.	-9	.
CC(=O)N(C)C[C@@H]1Oc2cc(-c3ccncc3)ccc2S(=O)(=O)N([C@H](C)CO)C[C@@H]1C	.	4	.	6	.	-1	.
C/C=C/c1ccc([C@@H]2[C@H](CO)N3CCCCN(C(=O)Nc4cc(F)ccc4F)C[C@@H]23)cc1	.	1	.	7	.	0	.
CC(=O)N(C)C[C@H]1Oc2cc(-c3cccc(C#N)c3)ccc2S(=O)(=O)N([C@@H](C)CO)C[C@H]1C	.	4	.	5	.	-1	.
CC=Cc1ccc2n(c1=O)C[C@H]1[C@H](CO)[C@@H](C(=O)Nc3ccccc3)[C@@H]2N1C(=O)CC1CC1 (mixture of isomers)	.	9	.	1	.	-2	.
CO[C@@H]1CN(C)C(=O)c2ccc(NS(=O)(=O)CC(F)(F)F)cc2OC[C@@H](C)N(Cc2ccccn2)C[C@H]1C	.	-3	.	-10	.	1	.
C[C@H]1CN([C@@H](C)CO)C(=O)c2cc(C#CC3CC3)cnc2O[C@H]1CN(C)C(=O)C1CCCCC1	.	.	.	.	.	-1	.
CCOc1cccc2sc(N(CCN(C)C)C(=O)/C=C/c3cccs3)nc12	-3	.	11	3	14	.	.
N#C[C@@H]1[C@H](c2ccc(C3=CCCCC3)cc2)[C@H](CO)N1C(=O)Nc1ccccc1F	.	-40	.	4	.	0	.

Screening results as filed in PubChem.
